ANO1 activ = TMEM16A chloride channel activators or potentiators, primary screen, cell-based, HTS | Anoctamin-1 (Mus musculus), Q8BHY3 | B-score at 10 µM | hit rate 0.3% among 340,000 | HEK293 TMEM16A/YFP-H148Q/I152L, iodide quench fluorescence; active compounds read low;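 active = fluorescence-ratio B-score plate-corrected deviation score at least 3 library SD below zero, with starting fluorescence score within 5 deviations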;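 also: channel opened by trigger with iodide after compound preincubation; score built on the fluorescence ratio of max minus min over baseline; more negative score means more quench and so TMEM16A activation or potentiation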
Target sequence (Q8BHY3 whole entry, looked up): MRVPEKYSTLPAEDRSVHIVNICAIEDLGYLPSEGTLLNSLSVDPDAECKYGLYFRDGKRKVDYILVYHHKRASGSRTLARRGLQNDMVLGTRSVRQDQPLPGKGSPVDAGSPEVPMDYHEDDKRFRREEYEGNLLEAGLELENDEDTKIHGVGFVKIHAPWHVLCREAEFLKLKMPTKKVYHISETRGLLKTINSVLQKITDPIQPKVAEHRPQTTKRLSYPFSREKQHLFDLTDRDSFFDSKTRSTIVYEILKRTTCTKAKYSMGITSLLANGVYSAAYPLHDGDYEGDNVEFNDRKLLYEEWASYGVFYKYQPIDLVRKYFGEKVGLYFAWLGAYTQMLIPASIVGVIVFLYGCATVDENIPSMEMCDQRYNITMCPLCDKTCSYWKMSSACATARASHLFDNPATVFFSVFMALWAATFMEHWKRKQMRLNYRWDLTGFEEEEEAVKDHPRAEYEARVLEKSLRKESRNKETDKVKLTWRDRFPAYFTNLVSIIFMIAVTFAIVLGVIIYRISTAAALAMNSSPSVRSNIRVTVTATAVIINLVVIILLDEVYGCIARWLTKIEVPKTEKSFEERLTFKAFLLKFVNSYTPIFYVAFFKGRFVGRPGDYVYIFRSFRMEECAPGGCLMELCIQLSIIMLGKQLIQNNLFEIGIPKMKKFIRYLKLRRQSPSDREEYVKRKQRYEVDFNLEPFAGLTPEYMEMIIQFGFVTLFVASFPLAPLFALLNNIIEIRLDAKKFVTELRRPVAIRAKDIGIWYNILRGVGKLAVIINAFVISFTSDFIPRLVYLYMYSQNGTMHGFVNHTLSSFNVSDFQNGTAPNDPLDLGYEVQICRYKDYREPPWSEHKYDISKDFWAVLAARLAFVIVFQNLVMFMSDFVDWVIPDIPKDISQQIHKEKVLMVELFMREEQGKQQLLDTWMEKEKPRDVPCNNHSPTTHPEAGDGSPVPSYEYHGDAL
697 NFkB inh = inhibitors of PMA/ionomycin-induced NF-kB reporter, 697 cells, primary screen, B-cell NF-kB inhibitor project, cell-based, luminescence, uHTS. 697 B-cell NF-kB luciferase reporter, 16 h. hit rate 0.33% among 330,000. inhibition, % at 4 µM. AID 435022, 2010; in the data active = inhibition above about 35%
KLF5 inhibitor = KLF5 expression inhibitors, primary screen, DLD-1 cells, luminescence. DLD-1 KLF5 promoter-luciferase reporter. inhibition, % at 5 µM. hit rate 0.23% among 290,000;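 active = inhibition above a per-plate limit of that plate's mean compound inhibition plus 3 SD, cut at about 60% in these data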;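 also: 0% = DMSO wells and 100% = LY294002 at 200 µM; higher means less KLF5 promoter-driven luciferase light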
TMEM16A inh = TMEM16A chloride channel inhibitors, primary screen, cell-based, HTS. normalized B-score (activity score, 25-100; higher = stronger inhibition) at 10 µM. HEK293 TMEM16A/YFP iodide influx fluorescence, ionomycin. hit rate 1.2% among 310,000;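 active = ratio plate-corrected score three or more library SD toward inhibition, starting fluorescence score within five deviations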;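 also: score derived from kinetic fluorescence span divided by baseline fluorescence per well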
Jurkat NFkB inh = inhibitors of induced NF-kB luciferase reporter, primary screen, TCR NF-kB activation inhibitor project, cell-based, luminescence, uHTS; Jurkat, PMA/ionomycin-induced NF-kB luciferase reporter; inhibition, % at 4 µM; hit rate 0.53% among 330,000; AID 435003, 2010; in the data active = inhibition above about 50%
aSyn UTR inh = MLPCN primary screen, SNCA 5' untranslated region. alpha-synuclein 5'UTR reporter, inhibitor activity. inhibition, % (tested at 7.5 µM). AID 1813, 2009. hit rate 0.82% among 300,000; in the data active = inhibition above about 60%;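 also: H4 neuroglioblastoma cells stably carrying SNCA 5'UTR luciferase fusion; 0% = DMSO wells and 100% = positive control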
TMEM16A reconf = TMEM16A chloride channel inhibitors, confirmation, cell-based, re-confirmation | shares compounds with TMEM16A inh | HEK293 TMEM16A/YFP-H148Q, iodide quench fluorescence; ionomycin added to raise cell calcium | inhibition, % at 10 µM | hit rate 39% among 2,300;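 active = mean duplicate percent inhibition, scaled so buffer wells are 0 and the reference blocker 100, over three buffer SD above buffer mean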
TMEM16A Ca cntr = calcium mobilization in TMEM16A/YFP HEK293 cells, confirmation, counter-screen for TMEM16A inhibitor project; shares compounds with TMEM16A inh; Fluo4 calcium mobilization; calcium response (% of ionomycin), % at 10 µM; hit rate 2% among 2,300;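 active = duplicate-averaged calcium signal over 20% of the ionomycin maximum, relative to buffer baseline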;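 also: each well's signal is peak minus trough fluorescence divided by its pre-addition baseline; 0% = buffer wells and 100% = ionomycin wells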
Parental YFP cnt = iodide YFP quench changes in parental YFP-HEK293, counter-screen for TMEM16A inhibitor project, cell-based; shares compounds with TMEM16A inh; ionomycin; YFP ratio F(max-min)/F0 at 10 µM; 2,300 tested, under 10 active; AID 652233, 2013;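 active = yellow fluorescent protein signal ratio exceeding the buffer control mean by over 5 SD of those controls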;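 also: ratio is mean of duplicate wells from kinetic YFP trace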
ClC-1 inh = ClC-1 chloride channel inhibition, selectivity assay for TMEM16A inhibitor project, cell-based, voltage-dependent ClC-1; shares compounds with TMEM16A inh; CHO ClC-1-YFP, iodide influx fluorescence quench; iodide control reads 0, buffer control 100; ratio percent, % at 10 µM; 2,300 tested, under 10 active; AID 652236, 2013;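 active = duplicate-mean ratio percent above the mean of iodide-only control wells, which defines zero, plus 5 of their SD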;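 also: higher percent means stronger block of ClC-1 iodide influx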
Active calls of the source: *; i = inactive; / = no result given. Only some compounds are listed: those with a hit (about 2.5% of all), similar ones and a draw of the others.

SMILES	ANO1 activ	697 NFkB inh	KLF5 inhibitor	TMEM16A inh	Jurkat NFkB inh	aSyn UTR inh	TMEM16A reconf	TMEM16A Ca cntr	Parental YFP cnt	ClC-1 inh
Cc1onc(-c2c(Cl)cccc2Cl)c1C(=O)Nc1ccc2c(c1)OCCO2	i	-6.9	24.6	100*	4.0	/	i	i	-1.03	-15.0
CCOCCCNc1nc2c(C)cccn2c(=O)c1/C=C1\SC(=S)N(CC(C)C)C1=O	i	21.2	6.0	i	0.5	18.3	i	i	-0.0855	44.0
CC(C)c1cc(C(=O)N2CCCC(CCC(=O)N3CCN(c4ccccn4)CC3)C2)no1 (configuration not stated)	i	-20.2	2.8	25*	-1.3	-6.9	i	i	-1.03	-17.5
COc1cc(C(=O)Nc2nc3ccccc3[nH]2)ccc1OC(F)F	i	-155.7	-118.0	i	-95.2	-233.3	/	/	/	/
COc1ccc(CCNC(=O)c2ccc(NC(=O)CC3SC(N4CCCC4)=NC3=O)cc2)cc1OC (configuration not stated)	i	/	/	/	/	/	/	/	/	/
O=C(c1cc2nc(-c3ccc(F)cc3)cc(C(F)(F)F)n2n1)N1CCCCC1c1cccnc1 (configuration not stated)	i	-59.5	-39.5	100*	27.7	18.1	22.5%*	i	-1.03	-19.0
CCOC(=O)c1c(NC(=O)CSc2c[nH]c3ccccc23)sc2c1CCCC2	i	-24.4	4.2	i	38.2	50.9	/	/	/	/
O=C(NCc1ccco1)c1ccccc1NS(=O)(=O)c1ccc(Cl)s1	i	7.0	-6.1	100*	2.9	3.2	i	i	-0.855	-18.5
O=C(NCCSc1ccc(Br)cc1)c1ccc2nc[nH]c2c1	i	-26.5	-42.9	i	6.3	-21.0	/	/	/	/
O=C(Nc1ccccc1O)c1ccccc1O	i	-16.6	-57.6	100*	-0.5	-133.4	31.5%*	i	-1	-26.0
CCN(C(=O)COC(=O)c1ccccc1Nc1cccc(C)c1C)C1CCS(=O)(=O)C1 (configuration not stated)	i	10.0	-24.1	100*	12.9	6.0	i	i	-0.923	-8.5
COc1ccc(/C=C/C(=O)Nc2ccccc2C(=O)N2CCCC2)cc1	i	-45.0	-41.1	i	-15.9	-86.4	/	/	/	/
NS(=O)(=O)c1ccc(CCNS(=O)(=O)c2cccc3nsnc23)cc1	i	16.1	-25.3	i	-0.3	11.3	/	/	/	/
COc1ccc(C2=NS(=O)(=O)N(C)C(C(=O)N3CCc4ccccc4C3)=C2)cc1OC	i	-17.2	-15.5	25*	17.2	-16.6	25.5%*	i	-0.929	-9.0
S=C(NCc1ccco1)Nc1cccc(Cl)c1	i	-22.3	-42.2	i	10.2	-30.4	/	/	/	/
CC1=C(c2ccccc2)C=NNCC1=O	i	/	/	/	/	/	/	/	/	/
COc1cc(S(=O)(=O)Nc2ccc3nc(C)sc3c2)ccc1NC(C)=O	i	-20.1	/	/	-1.2	/	/	/	/	/
CCCc1ccc(C(=O)NC(=O)c2ccccc2O)cc1	i	3.7	-54.0	100*	-18.3	-14.6	34.5%*	21.5%*	-0.731	-5.0
CCOC(=O)C1=C(CSc2nc3ccccc3s2)NC(=O)NC1c1ccc(OC)cc1 (configuration not stated)	i	-21.5	-35.2	25*	11.2	29.4	i	i	-1.1	-16.0
COc1ccc(OCCN2CCN(C(=O)c3ccc(OC(F)F)c(OC)c3)CC2)cc1	i	-1.4	-2.9	i	17.3	21.6	/	/	/	/
CCOC(=O)c1sc2nc3c(cc2c1N)COC(C)(C)C3	i	-140.1	-128.8	i	-115.2	/	/	/	/	/
COC(=O)C1C(=O)c2c([nH]c(C(=O)OCCOC(C)C)c2C)CC1C (configuration not stated)	/	-27.0	-41.8	i	-19.9	-59.1	/	/	/	/
Nc1cc2c(cc1Cl)-c1ccc(Cl)cc1C2=O	i	/	/	/	/	/	/	/	/	/
CCCOc1ccc(Cn2cnc3ccccc32)cc1	i	-20.7	-10.3	25*	41.7	/	17.0%*	i	-1.04	-10.0
CCOC(=O)Nc1ccc(N2CCOCC2)c(S(=O)(=O)Nc2ccc(Cl)cc2)c1	/	18.5	/	/	4.5	/	/	/	/	/
SMILES	ANO1 activ	697 NFkB inh	KLF5 inhibitor	TMEM16A inh	Jurkat NFkB inh	aSyn UTR inh	TMEM16A reconf	TMEM16A Ca cntr	Parental YFP cnt	ClC-1 inh
COc1ccc(Cn2c(CCC(=O)Nc3ccc(CC#N)cc3)nc3cccnc32)cc1	i	10.4	-24.3	25*	-4.3	-5.2	i	i	-1.07	-6.0
CCOC(=O)C(=O)Nc1ccccc1C(=O)OC	i	-1.5	-11.0	i	11.6	19.6	/	/	/	/
CC(C)n1nnnc1-c1cccc(Cl)c1	i	5.8	-9.0	i	1.0	-2.9	i	i	-1.16	-7.5
COc1cccc(CN(C)C(=O)CNC(=O)c2sc3ccccc3c2Cl)c1OC	i	-16.4	/	25*	-5.1	-0.4	i	i	-1.03	-2.5
COc1cccc(CN(C)C(=O)COc2ccc(C(=O)c3ccc(Cl)cc3)cc2)c1OC	i	5.1	-11.6	100*	1.6	2.8	26.0%*	i	-0.995	-17.0
Cc1nc2ccc(F)cc2cc1C(=O)NC(C)C	i	-4.4	-2.8	100*	-6.9	-3.5	i	i	-1	-9.0
CCN(CC)S(=O)(=O)c1cccc(C(=O)OCC(=O)NCCN2C(=O)CSC2=O)c1	i	-4.4	/	/	-11.8	/	/	/	/	/
COC(=O)c1ccccc1CSc1nsc(/C=C/N(C)C)c1C#N	i	6.0	-29.8	25*	1.5	11.7	19.0%*	i	-0.764	3.5
COc1cccc(NC2C=CS(=O)(=O)C2)c1 (configuration not stated)	i	13.5	-6.0	i	19.7	/	/	/	/	/
COc1ccc(-n2nc3c(c2NC(=O)C(C)Oc2ccccc2)CS(=O)(=O)C3)cc1 (configuration not stated)	i	-15.6	4.7	i	0.1	18.3	/	/	/	/

Screens as filed in PubChem.
